Measured values: the supplement of paper PMC6411743
± gives the standard deviation of the averaged measurements. Of roughly 6,500 targets only a part is listed; those with the largest changes were picked by preference.

Compound: Nc1ncnc2c1ncn2[C@@H]1O[C@H](COP(=O)(O)OP(=O)(O)OP(=O)(O)O)[C@@H](O)[C@H]1O [adenosine triphosphate]
Experiment: NP40-soluble protein abundance relative to vehicle (solubility fold change) (ratio); higher = more soluble protein in presence of ATP
Procedure, shortened: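 Jurkat crude lysate prepared with a Dounce homogeniser was treated at eight concentrations spanning 0.1 to 10 mM, 10 min at room temperature then 3 min at 37 °C. Solubilisation with 0.8% NP40 and benzonase and ultracentrifugation preceded TMT labelling of the supernatant for LC-MS/MS. Fold change against the detergent-processed vehicle was determined per replicate from vsn-normalised intensities, across three independent experiments.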

Sequence of UniProt Q9UNF0 (Q9UNF0 whole entry): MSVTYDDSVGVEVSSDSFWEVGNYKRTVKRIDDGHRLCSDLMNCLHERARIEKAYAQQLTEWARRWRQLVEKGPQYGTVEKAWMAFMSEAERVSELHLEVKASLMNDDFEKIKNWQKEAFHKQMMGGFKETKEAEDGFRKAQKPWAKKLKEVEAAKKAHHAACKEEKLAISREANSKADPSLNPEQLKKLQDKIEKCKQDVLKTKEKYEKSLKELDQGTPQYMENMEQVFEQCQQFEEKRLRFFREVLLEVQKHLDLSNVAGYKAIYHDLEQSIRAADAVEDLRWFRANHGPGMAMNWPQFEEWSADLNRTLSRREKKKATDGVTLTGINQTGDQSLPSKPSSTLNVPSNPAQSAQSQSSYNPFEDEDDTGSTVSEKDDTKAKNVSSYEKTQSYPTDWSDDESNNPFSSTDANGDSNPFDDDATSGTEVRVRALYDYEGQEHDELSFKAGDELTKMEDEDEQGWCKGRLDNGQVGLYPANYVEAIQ
Sequence of UniProt Q9Y6I9 (Q9Y6I9 whole entry): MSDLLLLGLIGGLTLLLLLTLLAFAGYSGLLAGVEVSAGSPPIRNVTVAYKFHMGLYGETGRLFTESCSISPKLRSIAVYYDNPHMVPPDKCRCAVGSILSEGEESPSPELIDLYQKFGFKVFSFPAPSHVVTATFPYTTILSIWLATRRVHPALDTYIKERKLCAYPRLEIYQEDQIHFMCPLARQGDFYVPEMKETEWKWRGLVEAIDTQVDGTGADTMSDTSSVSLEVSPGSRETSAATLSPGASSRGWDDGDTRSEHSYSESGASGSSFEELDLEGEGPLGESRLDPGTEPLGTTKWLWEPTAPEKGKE
Sequence of UniProt Q9UIV1 (Q9UIV1 whole entry): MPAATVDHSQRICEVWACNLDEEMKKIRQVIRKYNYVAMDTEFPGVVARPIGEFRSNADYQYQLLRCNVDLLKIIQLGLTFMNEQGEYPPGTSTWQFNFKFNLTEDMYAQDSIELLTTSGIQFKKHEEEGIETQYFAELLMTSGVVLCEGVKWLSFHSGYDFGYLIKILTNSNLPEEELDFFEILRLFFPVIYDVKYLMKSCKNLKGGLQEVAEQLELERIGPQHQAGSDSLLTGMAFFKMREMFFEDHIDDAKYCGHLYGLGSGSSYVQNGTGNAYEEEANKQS
Sequence of UniProt Q9UPN7 (Q9UPN7 whole entry): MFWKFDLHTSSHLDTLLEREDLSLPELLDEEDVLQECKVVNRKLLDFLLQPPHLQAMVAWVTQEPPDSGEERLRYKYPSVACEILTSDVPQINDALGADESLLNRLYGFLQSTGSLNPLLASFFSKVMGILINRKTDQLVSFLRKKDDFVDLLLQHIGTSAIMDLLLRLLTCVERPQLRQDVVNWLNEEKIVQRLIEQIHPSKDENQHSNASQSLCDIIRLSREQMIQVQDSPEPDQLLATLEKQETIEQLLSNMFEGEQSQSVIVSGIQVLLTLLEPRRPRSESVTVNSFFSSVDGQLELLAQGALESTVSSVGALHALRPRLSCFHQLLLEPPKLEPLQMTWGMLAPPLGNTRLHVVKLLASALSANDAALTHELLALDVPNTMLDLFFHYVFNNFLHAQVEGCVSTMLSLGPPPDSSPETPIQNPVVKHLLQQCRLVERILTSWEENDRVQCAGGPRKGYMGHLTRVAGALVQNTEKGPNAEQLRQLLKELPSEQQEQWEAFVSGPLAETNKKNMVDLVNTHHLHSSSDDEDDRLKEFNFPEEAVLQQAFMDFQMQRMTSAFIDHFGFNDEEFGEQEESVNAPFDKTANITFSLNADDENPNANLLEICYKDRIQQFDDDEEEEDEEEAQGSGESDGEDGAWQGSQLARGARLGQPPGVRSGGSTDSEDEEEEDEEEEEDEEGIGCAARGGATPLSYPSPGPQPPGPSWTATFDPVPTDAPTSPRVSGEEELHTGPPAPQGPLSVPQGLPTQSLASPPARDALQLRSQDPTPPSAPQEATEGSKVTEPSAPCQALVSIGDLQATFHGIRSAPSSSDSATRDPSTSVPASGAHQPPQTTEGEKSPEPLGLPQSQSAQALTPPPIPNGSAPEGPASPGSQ
Sequence of UniProt Q9Y2H0 (Q9Y2H0 whole entry): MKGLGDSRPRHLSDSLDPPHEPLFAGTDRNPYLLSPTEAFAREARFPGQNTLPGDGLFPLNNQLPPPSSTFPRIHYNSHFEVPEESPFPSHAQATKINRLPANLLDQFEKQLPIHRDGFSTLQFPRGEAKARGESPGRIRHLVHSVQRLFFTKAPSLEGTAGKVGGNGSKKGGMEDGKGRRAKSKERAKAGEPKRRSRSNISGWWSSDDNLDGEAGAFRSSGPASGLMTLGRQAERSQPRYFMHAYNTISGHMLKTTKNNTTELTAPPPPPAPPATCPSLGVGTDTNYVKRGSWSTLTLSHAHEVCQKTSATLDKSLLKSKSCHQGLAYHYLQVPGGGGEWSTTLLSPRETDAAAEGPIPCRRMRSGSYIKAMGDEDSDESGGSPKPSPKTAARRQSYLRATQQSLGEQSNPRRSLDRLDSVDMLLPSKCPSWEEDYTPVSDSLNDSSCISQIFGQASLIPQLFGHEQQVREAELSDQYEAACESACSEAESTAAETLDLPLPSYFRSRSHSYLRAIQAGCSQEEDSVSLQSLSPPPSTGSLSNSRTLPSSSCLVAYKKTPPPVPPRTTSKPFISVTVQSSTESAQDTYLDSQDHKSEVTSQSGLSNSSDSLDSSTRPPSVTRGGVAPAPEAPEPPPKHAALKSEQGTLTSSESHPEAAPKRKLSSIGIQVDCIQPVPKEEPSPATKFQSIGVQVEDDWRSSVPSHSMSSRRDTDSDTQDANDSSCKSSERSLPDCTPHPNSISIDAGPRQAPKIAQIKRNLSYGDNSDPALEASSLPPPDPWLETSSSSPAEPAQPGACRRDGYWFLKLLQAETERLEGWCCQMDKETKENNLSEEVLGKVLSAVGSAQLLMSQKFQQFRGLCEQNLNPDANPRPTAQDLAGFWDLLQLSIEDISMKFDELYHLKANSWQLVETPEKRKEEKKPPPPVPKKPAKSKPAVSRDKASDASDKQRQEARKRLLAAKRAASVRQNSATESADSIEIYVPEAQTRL
Sequence of UniProt Q9UL15 (Q9UL15 whole entry): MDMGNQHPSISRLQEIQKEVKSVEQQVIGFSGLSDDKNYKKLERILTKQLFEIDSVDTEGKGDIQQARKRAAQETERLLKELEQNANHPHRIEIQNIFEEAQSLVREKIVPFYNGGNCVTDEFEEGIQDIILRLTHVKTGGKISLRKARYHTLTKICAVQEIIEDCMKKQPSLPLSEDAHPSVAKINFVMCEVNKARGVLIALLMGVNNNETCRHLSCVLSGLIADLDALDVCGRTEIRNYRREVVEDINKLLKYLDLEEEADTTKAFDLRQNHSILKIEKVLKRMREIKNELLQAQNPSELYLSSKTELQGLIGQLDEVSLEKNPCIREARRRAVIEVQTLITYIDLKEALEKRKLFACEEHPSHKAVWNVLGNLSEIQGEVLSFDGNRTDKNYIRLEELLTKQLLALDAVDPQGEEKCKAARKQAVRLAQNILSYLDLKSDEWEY
Sequence of UniProt Q9UIQ6 (Q9UIQ6 whole entry): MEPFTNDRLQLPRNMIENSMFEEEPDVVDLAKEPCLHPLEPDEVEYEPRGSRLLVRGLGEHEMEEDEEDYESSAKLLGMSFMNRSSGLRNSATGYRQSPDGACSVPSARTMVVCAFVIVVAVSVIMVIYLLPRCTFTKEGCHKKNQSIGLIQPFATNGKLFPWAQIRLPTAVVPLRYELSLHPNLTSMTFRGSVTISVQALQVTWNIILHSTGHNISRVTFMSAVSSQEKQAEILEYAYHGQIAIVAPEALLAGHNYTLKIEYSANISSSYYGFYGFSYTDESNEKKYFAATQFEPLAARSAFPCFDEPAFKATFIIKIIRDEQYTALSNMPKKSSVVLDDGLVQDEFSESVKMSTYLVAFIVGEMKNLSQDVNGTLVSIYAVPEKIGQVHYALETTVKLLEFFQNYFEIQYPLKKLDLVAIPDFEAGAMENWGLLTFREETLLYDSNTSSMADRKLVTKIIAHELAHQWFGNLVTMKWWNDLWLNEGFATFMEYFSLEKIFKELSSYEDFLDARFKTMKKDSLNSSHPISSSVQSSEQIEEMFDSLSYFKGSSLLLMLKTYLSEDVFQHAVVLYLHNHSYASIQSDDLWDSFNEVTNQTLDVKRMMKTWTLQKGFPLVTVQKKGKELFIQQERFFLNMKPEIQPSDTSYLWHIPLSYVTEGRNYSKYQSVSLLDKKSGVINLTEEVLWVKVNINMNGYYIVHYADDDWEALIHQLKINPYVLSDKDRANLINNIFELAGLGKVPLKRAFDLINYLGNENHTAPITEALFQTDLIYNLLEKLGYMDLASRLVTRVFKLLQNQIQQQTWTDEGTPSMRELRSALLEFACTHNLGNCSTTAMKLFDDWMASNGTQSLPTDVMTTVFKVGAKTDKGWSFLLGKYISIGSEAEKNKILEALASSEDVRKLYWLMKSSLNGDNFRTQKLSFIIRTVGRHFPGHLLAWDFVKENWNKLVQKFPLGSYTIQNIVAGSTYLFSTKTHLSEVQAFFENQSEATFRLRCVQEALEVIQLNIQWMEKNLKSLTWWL
Sequence of UniProt Q9Y3Q3 (Q9Y3Q3 whole entry): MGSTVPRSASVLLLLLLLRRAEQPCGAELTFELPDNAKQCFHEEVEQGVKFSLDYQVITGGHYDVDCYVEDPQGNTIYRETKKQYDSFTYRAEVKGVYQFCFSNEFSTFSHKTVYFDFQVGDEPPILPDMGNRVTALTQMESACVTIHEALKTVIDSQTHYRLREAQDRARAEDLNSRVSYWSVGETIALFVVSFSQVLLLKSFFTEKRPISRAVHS
Sequence of UniProt Q9Y3C6 (Q9Y3C6 whole entry): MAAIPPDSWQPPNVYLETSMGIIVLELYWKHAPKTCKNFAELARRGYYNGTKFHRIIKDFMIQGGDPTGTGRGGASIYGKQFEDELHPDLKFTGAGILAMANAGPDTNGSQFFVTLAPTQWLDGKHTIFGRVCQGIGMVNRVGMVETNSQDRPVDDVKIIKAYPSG

Target	NP40-soluble protein abundance (concentration: 1mM)	NP40-soluble protein abundance (concentration: 2mM)	NP40-soluble protein abundance (concentration: 4mM)	NP40-soluble protein abundance (concentration: 6mM)	NP40-soluble protein abundance (concentration: 8mM)	NP40-soluble protein abundance (concentration: 10mM)
UniProt Q9Y3I0	0.997 ± 0.038	0.974 ± 0.025	0.979 ± 0.043	1.04 ± 0.04	1.02 ± 0.048	1.02 ± 0.048
UniProt Q9Y639|Q9Y639-1|Q9Y639-3|Q9Y639-5	0.919 ± 0.11	0.888 ± 0.06	0.938 ± 0.1	0.926 ± 0.084	0.896 ± 0.061	0.851 ± 0.11
PARP4 (UniProt Q9UKK3)	1.14 ± 0.017	1.15 ± 0.12	1.12 ± 0.083	1.15 ± 0.14	1.14 ± 0.042	1.19 ± 0.085
UniProt Q9UPN7	0.945 ± 0.014	0.941 ± 0.046	0.941 ± 0.029	0.917 ± 0.041	0.924 ± 0.018	0.93 ± 0.037
UniProt Q9ULI0|Q9ULI0-2	1.69 ± 0.34	1.83 ± 0.46	1.86 ± 0.57	1.86 ± 0.44	1.75 ± 0.44	1.72 ± 0.48
UniProt Q9Y303|Q9Y303-2|Q9Y303-3	0.995 ± 0.056	1.03 ± 0.069	1.03 ± 0.083	0.973 ± 0.12	1.02 ± 0.086	0.995 ± 0.063
UniProt Q9ULV4|Q9ULV4-2|Q9ULV4-3	1.08 ± 0.086	1.16 ± 0.1	1.24 ± 0.11	1.4 ± 0.12	1.43 ± 0.13	1.52 ± 0.16
DBR1 (UniProt Q9UK59)	1.04 ± 0.066	1.03 ± 0.066	1.02 ± 0.051	0.973 ± 0.11	1.03 ± 0.056	1.03 ± 0.044
NOP58 (UniProt Q9Y2X3)	1.08 ± 0.062	1.1 ± 0.054	1.2 ± 0.054	1.35 ± 0.079	1.51 ± 0.042	1.71 ± 0.13
UniProt Q9Y6X3	0.977 ± 0.053	1.06 ± 0.086	1.15 ± 0.25	1.09 ± 0.26	0.98 ± 0.057	1.11 ± 0.22
UniProt Q9UPN4-2|Q9UPN4-3|I3L2J8|Q9UPN4	1.15 ± 0.14	1.18 ± 0.14	1.35 ± 0.12	1.45 ± 0.21	1.47 ± 0.26	1.7 ± 0.26
ACAD8 (UniProt Q9UKU7)	1.01 ± 0.049	1 ± 0.064	0.988 ± 0.033	0.961 ± 0.058	0.983 ± 0.029	0.99 ± 0.038
UniProt Q9Y2H0|Q9Y2H0-3|Q9Y2H0-1	0.921 ± 0.038	0.899 ± 0.068	0.922 ± 0.045	0.944 ± 0.025	0.861 ± 0.093	0.85 ± 0.052
UniProt Q9UHB6|F8VQE1|Q9UHB6-2	1.05 ± 0.14	1.16 ± 0.14	1.35 ± 0.16	1.56 ± 0.21	1.62 ± 0.12	1.86 ± 0.18
CNOT7 (UniProt Q9UIV1)	1.23 ± 0.044	1.22 ± 0.06	1.29 ± 0.038	1.25 ± 0.037	1.3 ± 0.061	1.26 ± 0.076
WDR3 (UniProt Q9UNX4)	1.28 ± 0.11	1.46 ± 0.1	1.82 ± 0.17	1.97 ± 0.2	2.23 ± 0.2	2.34 ± 0.13
MRPS2 (UniProt Q9Y399)	1.11 ± 0.13	0.951 ± 0.12	0.932 ± 0.071	0.917 ± 0.17	0.944 ± 0.12	0.884 ± 0.088

Target	NP40-soluble protein abundance (concentration: 1mM)	NP40-soluble protein abundance (concentration: 2mM)	NP40-soluble protein abundance (concentration: 4mM)	NP40-soluble protein abundance (concentration: 6mM)	NP40-soluble protein abundance (concentration: 8mM)	NP40-soluble protein abundance (concentration: 10mM)
UniProt Q9ULE6	1.08 ± 0.084	1.03 ± 0.12	1.06 ± 0.092	0.991 ± 0.1	1.05 ± 0.045	1.02 ± 0.048
POFUT2 (UniProt Q9Y2G5)	1 ± 0.037	1.04 ± 0.019	1.01 ± 0.012	1.02 ± 0.04	0.955 ± 0.029	0.975 ± 0.017
TRPV2 (UniProt Q9Y5S1)	1.02 ± 0.076	1.02 ± 0.073	0.999 ± 0.03	0.955 ± 0.0051	0.965 ± 0.048	0.976 ± 0.023
UniProt Q9UL15|Q9UL15-2	0.964 ± 0.032	0.988 ± 0.024	0.976 ± 0.035	0.993 ± 0.018	0.971 ± 0.01	0.979 ± 0.029
LUC7L2 (UniProt Q9Y383)	1.84 ± 0.14	1.95 ± 0.034	2.05 ± 0.038	2.21 ± 0.066	2.12 ± 0.087	2.11 ± 0.095
TEX264 (UniProt Q9Y6I9)	0.918 ± 0.028	0.919 ± 0.024	0.91 ± 0.041	0.916 ± 0.061	0.867 ± 0.058	0.886 ± 0.029
UniProt Q9UKI8|Q9UKI8-5	0.986 ± 0.039	0.998 ± 0.025	1 ± 0.059	0.993 ± 0.041	0.953 ± 0.021	0.977 ± 0.054
UniProt Q9Y5T5-2	1.08 ± 0.067	1.11 ± 0.032	1.19 ± 0.014	1.33 ± 0.045	1.351 ± 0.012	1.41 ± 0.028
PPIL1 (UniProt Q9Y3C6)	0.919 ± 0.019	0.9512 ± 0.0074	0.913 ± 0.034	0.963 ± 0.031	0.964 ± 0.016	0.902 ± 0.065
UniProt Q9Y224	0.958 ± 0.053	0.872 ± 0.031	0.903 ± 0.092	0.918 ± 0.12	0.995 ± 0.011	0.782 ± 0.18
UniProt Q9UNF0|Q9UNF0-2	0.963 ± 0.04	0.952 ± 0.024	0.927 ± 0.011	0.954 ± 0.023	0.895 ± 0.019	0.9 ± 0.049
NOB1 (UniProt Q9ULX3)	1.07 ± 0.023	1.06 ± 0.086	1.03 ± 0.077	1.07 ± 0.13	1.08 ± 0.054	1.05 ± 0.065
TMED3 (UniProt Q9Y3Q3)	1.08 ± 0.12	1.07 ± 0.12	1.06 ± 0.086	1.04 ± 0.13	1.06 ± 0.057	1.04 ± 0.088
UniProt Q9Y5P4|Q9Y5P4-2|Q9Y5P4-3	0.9555 ± 0.0053	0.974 ± 0.025	0.948 ± 0.011	0.949 ± 0.024	0.93 ± 0.011	0.954 ± 0.026
LNPEP (UniProt Q9UIQ6)	0.914 ± 0.015	0.937 ± 0.021	0.909 ± 0.022	0.918 ± 0.035	0.882 ± 0.045	0.872 ± 0.038
PPME1 (UniProt Q9Y570)	0.951 ± 0.039	0.972 ± 0.056	0.956 ± 0.037	0.933 ± 0.085	0.941 ± 0.023	0.953 ± 0.058
